# Source: PubChem (several laboratories)
# aDG glyco up: alpha-DG glycosylation activation; Pro5-aDG cells, alpha-DG glycosylation AlphaScreen (IIH6); 0% Pro5, 100% B10-LARGE cell signal; activation, % at 10 µM; 360,000 compounds, 0.22% hits;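 active = activation of at least 8% versus controls, or a plate z-score of at least 8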;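 note: Pro5 are CHO cells carrying HIG-tagged alpha-DG that lacks glycosylation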
# FAS TE block: inhibitors of human fatty acid synthase thioesterase domain | 360,000 compounds, 0.67% hits | P49327 | inhibition, % at 15 µM | AID 602261 | recombinant FAS-TE, OMFH fluorogenic substrate, fluorescence endpoint;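 active = compounds whose normalised, plate-corrected inhibition of enzyme fluorescence in the single-dose primary screen is 50% or more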;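 note: 0% = DMSO with enzyme and 100% = substrate without enzyme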
# ADAM17 inh: ADAM17 inhibition, QFRET primary screen | 370,000 compounds, 0.83% hits | recombinant ADAM17, EDANS/DABCYL FRET peptide cleavage | inhibition, % at 6.95 µM | AID 720648 | P78536;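 active = inhibition above the mean of compounds lying between control limits plus 3 SD, set per campaign, cut at about 8.5% in these data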;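 note: 0% = DMSO-only wells as the low control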
# NR3A LBD binder: NR3A (human) ligand-binding domain modulation; 340,000 compounds, 2.5% hits; NR3A LBD differential scanning fluorimetry, Tm shift; 0% = protein alone, 100% = glycine-bound protein; AID 1259313; Tm shift relative to glycine control, % at 25 µM;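 active = melting temperature shift of at least 10% of the positive control shift, at one fixed dose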
# ADAM10 inh: inhibits human ADAM10. inhibition, % at 7 µM. recombinant ADAM10, EDANS/DABCYL FRET peptide cleavage, 3 h. O14672. AID 720582. 370,000 compounds, 0.62% hits;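 active = inhibition above a per-campaign cutoff equal to the mean of compounds falling between control-based bounds plus 3 SD, cut at about 20% in these data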;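 note: 0% = DMSO wells while the 100% control is not disclosed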
# Target sequence (O14672 214-748 limits assumed): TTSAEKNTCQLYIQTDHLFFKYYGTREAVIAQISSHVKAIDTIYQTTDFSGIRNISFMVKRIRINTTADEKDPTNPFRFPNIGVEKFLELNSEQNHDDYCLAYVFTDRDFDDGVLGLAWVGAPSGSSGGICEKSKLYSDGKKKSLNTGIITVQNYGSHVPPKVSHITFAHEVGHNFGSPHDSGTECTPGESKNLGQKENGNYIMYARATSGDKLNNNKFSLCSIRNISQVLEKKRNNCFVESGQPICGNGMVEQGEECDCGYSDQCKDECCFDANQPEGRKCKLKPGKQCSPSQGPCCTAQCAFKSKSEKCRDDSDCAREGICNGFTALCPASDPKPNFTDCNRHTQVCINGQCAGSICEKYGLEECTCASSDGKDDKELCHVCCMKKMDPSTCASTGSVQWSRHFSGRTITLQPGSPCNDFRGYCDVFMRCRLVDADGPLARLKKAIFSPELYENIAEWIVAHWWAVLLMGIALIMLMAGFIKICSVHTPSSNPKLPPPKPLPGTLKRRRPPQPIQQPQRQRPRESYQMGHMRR
# FAS-TE conf: FAS thioesterase (human) inhibition, confirmation. shares compounds with FAS TE block. recombinant FAS-TE, OMFH fluorogenic substrate, fluorescence. inhibition, % at 15 µM. 2,300 compounds, 45% hits. AID 624325;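 active = compounds inhibiting the enzyme by at least 50% at 15 µM in any one of the replicates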;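 note: 0% = enzyme with DMSO only and 100% = wells lacking enzyme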
# * = called active by the depositor; · = not tested or not shown; ! = not confirmed by another sample. Only some compounds are listed: those with a hit (about 4% of all), similar ones and a draw of the others.
SMILES,aDG glyco up,FAS TE block,ADAM17 inh,NR3A LBD binder,ADAM10 inh,FAS-TE conf
Cc1ccc(CN2CC(=O)N3[C@H]4c5cc(C)ccc5OC[C@@H]4[C@H](c4ccccc4)[C@]3(C)C2=O)cc1,0,52*,1,-3,3,9
CCCSc1ccc([C@@H]2[C@H]3C(=O)N(C)C(=O)[C@H]3[C@]3(C(=O)OC)CCCN23)cc1OC,0,-4,-2,-3,-1,·
O=C(Nc1cc(S(=O)(=O)N2CCOCC2)ccc1O)c1ccc2c(c1)S(=O)(=O)c1ccccc1C2=O,0,57*,-4,6,1,31
Cn1cnc(C(=O)N2CCN(c3ccccc3)CC2)c1C(=O)N1CCN(c2ccccc2)CC1,0,-10,-2,1,-2,·
O=C(NC(c1ccc(Cl)cc1)c1c(O)ccc2ccccc12)c1ccccc1 (configuration not stated),0,17,4,4,16,·
Cc1cc(C)c2nc(NC(=O)c3cccc(S(=O)(=O)N4CCc5ccccc54)c3)sc2c1,0,70*,-1,10*,-7,8
CC(=O)C1(O)CCC2C3CCC4CC(O)CCC4(C)C3C(=O)CC21C (configuration not stated),0,-4,-4,-1,-3,·
COc1ccccc1NC(=O)C1=C(C)Nc2nc(CCCO)nn2C1c1ccc2c(c1)OCO2 (configuration not stated),0,-2,-2,-2,-7,·
Cc1cccc(C)c1OCCNC(=O)c1ccc2ccccc2n1,0,34,2,0,9,·
Cc1ccc(S(=O)(=O)N(C)CC(=O)NC2CC(C)(C)NC(C)(C)C2)cc1,0,-13,-3,-1,-1,·
Nc1nccc(-c2ccc(-n3cnc4ccccc43)cc2)n1,0,-7,-32,0,-107,·
CCc1nc2c(OCc3ccc(Cl)cc3)cccn2c1N(C=O)Cc1ccc(OC)cc1,0,54*,3,·,9,62*
CCO[C@@H]1OC(C(=O)O)=C[C@H](C)[C@H]1CCCO,0,-12,-6,-1,2,·
COc1ccc(C2CC23N=C(c2ccccc2)OC3=O)cc1 (configuration not stated),0,85*,-4,1,-10,96*
COc1ccc(Cl)cc1NC(=O)CSc1nnc(C2CC2)n1C,0,-3,-2,-3,4,·
COc1cc(C2NCC(c3ccc(Cl)cc3Cl)c3c2[nH]c2ccccc32)cc(OC)c1OC (configuration not stated),0,66*,22*,-1,47*,27
Cc1cc(C)c(OCC(=O)Nc2ccc(NC(=O)c3ccco3)cc2)c([N+](=O)[O-])c1,0,-8,-1,1,-9,·
O=C1OCCN1CCN(CN1C(=O)CCC1=O)CN1C(=O)CCC1=O,0,-3,-1,0,-2,·
O=C(Nc1ccc(Nc2ccccc2)cc1)c1cc([N+](=O)[O-])ccc1Cl,2,59*,6,4,9,49*
Cc1ccc(NC(=O)c2ccc(Cl)c(S(=O)(=O)Nc3c(C)n(C)n(-c4ccccc4)c3=O)c2)cc1Cl,0,76*,4,3,14,18
Cc1ccc(C)c(S(=O)(=O)N2CCN(C(=O)Cc3ccc(S(=O)(=O)N4CCOCC4)s3)CC2)c1,0,69*,-2,0,-3,63*
Cc1cc(/C=N/n2c(COc3ccccc3)nc3ccccc3c2=O)c(O)c([N+](=O)[O-])c1,0,60*,7,16*,18,9
NC(=O)c1ccc(SCC(=O)OCC(=O)NCc2cccs2)c([N+](=O)[O-])c1,0,-4,3,0,3,·
COc1ccc(/C=C(\NC(=O)c2ccc([N+](=O)[O-])cc2)C(=O)N2CCOCC2)cc1,0,82*,-1,-2,1,87*
C=CCNC(=S)N(C)[C@H]1C[C@H]2c3cc(-c4ccccc4C)ccc3CCN2C[C@H]1[C@H](C)O,·,·,-35,·,-143,·
SMILES,aDG glyco up,FAS TE block,ADAM17 inh,NR3A LBD binder,ADAM10 inh,FAS-TE conf
CC(C)C[C@H](NC(=O)c1nc[nH]c1C(=O)N[C@@H](CCCCNC(=O)OC(C)(C)C)C(=O)OC(C)(C)C)C(=O)OC(C)(C)C,1,9,0,-3,12,·
CC(C)Oc1ccc(C2CC(=O)N(Nc3ccc([N+](=O)[O-])cc3[N+](=O)[O-])C2=O)cc1 (configuration not stated),0,90*,1,4,-1,92*
O=C(CCNC(=O)c1ccc([N+](=O)[O-])cc1)NCCc1ccc(Cl)cc1,0,62*,1,1,-4,70*
COc1ccc(-c2noc(CSc3nc(-c4ccccc4)cc(=O)[nH]3)n2)cc1,0,-2,·,-12,·,·
CCc1ccccc1NC(=O)c1cc(=O)c2ccccc2o1,0,0,0,-1,-3,·
CCOc1ccc(-c2cccc(NS(=O)(=O)c3ccccc3[N+](=O)[O-])c2)nn1,0,11,-3,1,1,·
COc1ccc([N+](=O)[O-])cc1NC(=O)C(C)NNC(=O)c1cccc([N+](=O)[O-])c1 (configuration not stated),0,56*,0,-6,9,53*
Cc1ccc(C(=O)CC2(O)C(=O)N(Cc3ccccc3Cl)c3ccccc32)o1 (configuration not stated),0,25,-8,1,-5,·
O=C(N/N=C/c1ccc(Br)s1)c1cccs1,0,0,-1,6,9,·
COc1ccc(C(=O)Nn2c(SCc3cccc([N+](=O)[O-])c3)nc3ccccc3c2=O)cc1,0,59*,2,17*,9,51*
Cc1ccccc1N=C(NOCc1ccccc1)c1nonc1N,1,18,0,2,17,·
O=C1C(Cc2ccccc2)Nc2ncnc(N3CCN(c4ccccc4)CC3)c2N1Cc1ccc(Br)cc1 (configuration not stated),0,83*!,-4,-4,-17,15
O=C(/C=C/c1ccc(S(=O)(=O)N2CCOCC2)cc1)NCCc1ccc(C(F)(F)F)cc1,0,2,0,-1,-2,·
Cc1ccc(NC(=O)CCNC(=O)c2ccc([N+](=O)[O-])cc2)cc1C,0,64*,3,-5,5,69*
Nc1nc(Nc2ccccc2)nc2ccccc12,1,-9,-7,-2,-7,·
CCCCCn1c(CN2CCN(c3cccc(Cl)c3)CC2)nc2c1c(=O)n(C)c(=O)n2C,0,79*,-1,-5,-2,35*
COc1ccc(NC(=O)/C(=C\c2ccc(OS(=O)(=O)c3ccc(C)cc3)cc2)NC(=O)c2ccccc2)cc1,1,54*,-3,-1,-2,15
Cc1ccc(Cl)cc1N1CCN(S(=O)(=O)c2ccc3c(c2)oc(=O)n3C)CC1,0,52*,2,0,-2,7
O=C(N/N=C/c1cccc(C(F)(F)F)c1)c1ccc(O)cc1,1,0,-3,7,-3,·
